From paper PMC5540273 (PLoS ONE, 2017)

Legend:
Settings in all cases: concentration: 1 μM, replicates: in singlicate; n = 1
CAMK4 = system: CAMK4
CAMKK1 = system: CAMKK1
CAMKK2 = system: CAMKK2
CASK = system: CASK
CDC2L1 = system: T1, CDC2L1
T1 construct: gene CDK11B

CDC2L2 = system: CDC2L2
CDC2L5 = system: T2, CDC2L5
T2 construct: gene CDK13

CDK11 = system: T3, CDK11
T3 construct: gene CDK19

CDK2 = system: CDK2
CDK3 = system: CDK3
CDK4-cyclinD1 = system: CDK4-cyclinD1
CDK4-cyclinD3 = system: CDK4-cyclinD3
CDK4 = system: CDK4
CDK5 = system: CDK5
CDK7 = system: CDK7
CDK8 = system: CDK8
CDK9 = system: CDK9
CDKL1 = system: CDKL1
CDKL2 = system: CDKL2
CDKL3 = system: CDKL3
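Note: KINOMEscan kinase panel screen.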

SMILES	%Inh (CAMK4)	%Inh (CAMKK1)	%Inh (CAMKK2)	%Inh (CASK)	%Inh (CDC2L1)	%Inh (CDC2L2)	%Inh (CDC2L5)	%Inh (CDK11)	%Inh (CDK2)	%Inh (CDK3)	%Inh (CDK4-cyclinD1)	%Inh (CDK4-cyclinD3)	%Inh (CDK4)	%Inh (CDK5)	%Inh (CDK7)	%Inh (CDK8)	%Inh (CDK9)	%Inh (CDKL1)	%Inh (CDKL2)	%Inh (CDKL3)
CS(=O)(=O)CCNCc1nc(-c2ccc3ncnc(Nc4ccc(OCc5ccccc5)c(Cl)c4)c3c2)cs1.Cl [GW582764]	0%	0%	7%	5%	0%	0%	0%	0%	0%	1%	45%	0%	38%	0%	0%	47%	0%	9%	18%	0%
CCCCc1nn2ncccc2c1-c1ccnc(NC2CC2)n1 [GW684374]	0%	0%	14%	0%	0%	11%	0%	5%	0%	0%	0%	12%	21%	0%	0%	0%	0%	0%	15%	0%
FC(F)(F)c1ccccc1-c1cc(-c2c[nH]nc2-c2ccccn2)ccn1 [GW679396]	0%	5%	21%	17%	0%	0%	0%	0%	0%	0%	17%	0%	32%	0%	0%	9%	4%	0%	6%	0%
COc1cccc(C2=C(Nc3cc(Cl)c(O)c(Cl)c3)C(=O)NC2=O)c1 [SB-390767]	0%	11%	0%	32%	0%	0%	0%	0%	0%	18%	0%	0%	0%	5%	0%	0%	0%	1%	20%	0%
c1ccc(-c2ccnc3[nH]ccc23)cc1 [SB-693578]	0%	10%	11%	26%	0%	6%	0%	20%	0%	2%	0%	19%	22%	0%	6%	35%	0%	2%	12%	0%
COc1ccc(CSc2nnc(-c3ccc4ncsc4c3)o2)cc1C(F)(F)F	0%	0%	0%	10%	0%	0%	35%	37%	1%	0%	0%	0%	0%	2%	0%	15%	0%	0%	0%	0%
Cc1ccc(NC(=O)c2ccc(Cl)cc2)cc1-c1ccc(C(=O)Nc2ccncc2)cc1 [GSK1398467]	0%	0%	5%	16%	0%	24%	0%	2%	0%	6%	0%	0%	0%	0%	0%	0%	0%	13%	20%	0%
Cc1ccc(NC(=O)Nc2ccccc2)cc1-c1ccc(C(=O)Nc2ccncc2)cc1 [GSK1398471]	0%	0%	19%	0%	0%	13%	0%	11%	1%	0%	0%	0%	0%	0%	0%	0%	0%	0%	23%	1%
Nc1nccc(-c2c(-c3ccc(F)cc3)ncn2C2CCN(Cc3ccccc3)CC2)n1 [SB-219980]	13%	2%	0%	0%	7%	38%	0%	1%	0%	0%	0%	0%	5%	16%	13%	0%	0%	0%	0%	9%
Cn1cncc1-c1cc2c(Nc3ccc(OCc4ccccc4)cc3)ncnc2cn1 [GW281179]	0%	3%	32%	20%	0%	17%	0%	47%	0%	7%	0%	4%	0%	0%	0%	17%	0%	100%	21%	0%
